Most compounds without a hit are left out; they make up all but 2.6% or so of the library.
LGR2 antag: inhibitors of bursicon-induced Drosophila LGR2 receptor cAMP signaling | HEK293 LGR2, CRE-luciferase, bursicon-stimulated, 4 h | inhibition, % at 9.99 µM | hit rate 0.35% among 380,000 | AID 720647;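 active = drop in luminescence signal, shown as inhibition above about 50% in the replicate tests, limit read from the data, passing the limit was not always enough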;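 also: agonist challenge used bursicon conditioned medium at about half maximal strength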
TROY signal inh: TROY signaling inhibition. Q293 LMP1-TROYcd NF-kB luciferase reporter, 4 h. inhibition, % at 10 µM. hit rate 0.98% among 360,000. AID 1347056;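 active = compounds whose plate-normalised and pattern-corrected inhibition of the luciferase reporter signal at the single screening dose is 50% or more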
HSP90 refold inh: HSP90 refolding inhibition in rabbit reticulocyte lysate | luciferase refolding luminescence, 3 h | inhibition, % at 5.6 µM | hit rate 0.91% among 290,000 | AID 1789;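 active = inhibition above the screen-wide mean plus 3 SD, computed separately per campaign, cut at about 16% in these data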;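 also: 0% = DMSO wells and 100% = 60 µM geldanamycin wells; inhibitors lower the luminescence because luciferase stays unfolded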
EBV LMP1 NFkB: Epstein-Barr LMP1 NF-kappaB reporter inhibition. hit rate 0.69% among 350,000. LMP1-induced NF-kappaB luciferase reporter cells, luminescence. inhibition, % at 12.5 µM. AID 504558; in the data active = inhibition above about 41%;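 also: 0% = neutral control wells and 100% = reference inhibitor control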
aDG glyco up: alpha-DG glycosylation activation. Pro5-aDG cells, alpha-DG glycosylation AlphaScreen (IIH6); 0% Pro5, 100% B10-LARGE cell signal. activation, % at 10 µM. hit rate 0.22% among 360,000. AID 624168;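 active = activation of at least 8% versus controls, or a plate z-score of at least 8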;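 also: Pro5 are CHO cells carrying HIG-tagged alpha-DG that lacks glycosylation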
TWEAK Fn14 block: blocks TWEAK-Fn14 interaction in a reporter cell assay | TWEAK-stimulated Fn14 reporter cells, luciferase luminescence, 8 h | inhibition, % at 10 µM | hit rate 2% among 360,000; in the data active = inhibition above about 50%
* marks the source's active call; other numbers are inactive results; . = not tested or not shown; ! = repeats disagree.

SMILES | LGR2 antag | TROY signal inh | HSP90 refold inh | EBV LMP1 NFkB | aDG glyco up | TWEAK Fn14 block
CCC1C/C(=C\c2cc(OC)c(OC)cc2OC)C(=O)/C(=C/c2cc(OC)c(OC)cc2OC)C1 (stereo not drawn) | . | 12 | 2 | 13 | 0 | 26
C[C@@H]1CN([C@@H](C)CO)C(=O)c2cc(NC(=O)NC3CCCCC3)ccc2O[C@@H](C)CCCCO[C@H]1CN(C)C(=O)C1CCCCC1 | 4 | . | . | . | . | .
COC(=O)c1c(C)oc2ccc(N(C(=O)c3ccncc3)S(=O)(=O)c3ccccc3)cc12 | . | 49 | 3 | 11 | 3 | 29
c1ccc(N2CCN(c3ncnc4sc5c(c34)CCC5)CC2)cc1 | . | 44 | 5 | 20 | 0 | 59*
O=[N+]([O-])c1cccc(-c2cc(-c3cc(Br)ccc3O)[nH]n2)c1 | 12 | 33 | 0 | 5 | 0 | 84*
CCn1c(=NC(=O)c2ccc(S(=O)(=O)N3CCOCC3)cc2)sc2cccc(OC)c21 | . | 38 | 3 | 26 | 3 | 60*
O=C(C[C@H]1CC[C@@H]2[C@H](COC[C@H](O)CN2C(=O)c2ccccc2F)O1)NCc1ccc(-c2ccccc2)cc1 | -13 | . | . | . | . | .
COc1ccc(-c2csc(NC3OC(=O)c4c3ccc(OC)c4OC)n2)cc1OC (stereo not drawn) | . | 12 | 0 | 16 | 1 | 67*
Fc1ccc(Nc2ccc3ccccc3n2)c(F)c1 | 45 | -2 | 34* | -5 | 0 | 52*
O=C(CCCN1C(=O)/C(=C/c2ccccc2Cl)SC1=S)NNC(=O)c1ccncc1 | 14 | 68* | 5 | 8 | 0 | 79*
C[C@@H]1CN([C@H](C)CO)S(=O)(=O)c2ccc(C3=CCCC3)cc2O[C@@H]1CN(C)Cc1ccccc1F | 9 | . | . | . | . | .
Cc1ccc2nc(N/N=C\c3ccc([N+](=O)[O-])o3)nc(-c3ccccc3)c2c1 | . | -5 | 0 | 13 | 2 | 67*
O=C(Nc1ccccc1OC(F)F)c1cc2c(s1)CCC2 | 16 | -64 | 0 | 10 | 2 | -54
CCC(=O)OC1c2ccccc2C(=O)N1Cc1ccccc1 (stereo not drawn) | -4 | -8 | -1 | 87* | 0 | 4
CS(=O)(=O)Nc1ccc(C2=NN(S(C)(=O)=O)C(c3ccccc3)C2)cc1 (stereo not drawn) | -13 | -26 | -1 | 66* | 0 | -18
CSc1nc2ccc(N3C(=O)C4CCCCC4C3=O)cc2s1 (stereo not drawn) | . | -36 | 2 | -9 | 1 | 107*
C/C(=N\Nc1cc(C)nc(-c2ccccc2O)n1)c1ccccc1O | 3 | 16 | -1 | -13 | 0 | 55*
CCc1ccc(-c2nc(CSCC(=O)NCCCN3CCCC3=O)c(C)o2)cc1 | . | 21 | 5 | 3 | 0 | 84*
CC(C)(C)C(=O)/C(=C/c1ccncc1)n1cncn1 | 79* | 51* | 0 | 38 | -1 | 83*
O=C(C[C@@H]1C[C@@H]2c3cc(NC(=O)CC4CC4)ccc3O[C@@H]2[C@H](CO)O1)NCc1ccccc1F | -3 | . | . | . | . | .
Nc1nc(N)c2cc(Sc3ccc(Cl)cc3)ccc2n1 | 0 | 25 | . | 8 | 1 | 22
COc1ccc(NC(=O)COC(=O)/C=C/c2ccc(OC)c(S(=O)(=O)N3CCOCC3)c2)cc1 | -10 | -17 | 3 | 54* | 0 | -2
O=C1ON=C(c2ccccc2)/C1=C/c1ccc(-c2ccccc2[N+](=O)[O-])o1 | -2 | -2 | 0 | -7 | 0 | 95*
C[C@@H]1CN([C@@H](C)CO)C(=O)c2cc(NC(=O)Nc3cccc4ccccc34)ccc2O[C@@H](C)CCCCO[C@H]1CN(C)Cc1ccc2c(c1)OCO2 | 5 | . | . | . | . | .
COC(=O)c1c(O)ccc(Oc2ccccc2)c1C(=O)OC | 7 | 14 | . | 47* | 0 | 16
SMILES | LGR2 antag | TROY signal inh | HSP90 refold inh | EBV LMP1 NFkB | aDG glyco up | TWEAK Fn14 block
NC(=O)CC(NC(=O)c1ccc(Br)cc1)c1ccc(N2CCC(Cc3ccccc3)CC2)c([N+](=O)[O-])c1 (stereo not drawn) | 24 | -3 | 1 | 9 | 0 | 18
C[C@@H]1CN([C@H](C)CO)C(=O)Cc2cc(NS(=O)(=O)c3cn(C)cn3)ccc2O[C@H]1CN(C)CC1CCCCC1 | -1 | . | . | . | . | .
C[C@@H]1CCCCO[C@@H](CN(C)C(=O)NC2CCCCC2)[C@@H](C)CN([C@@H](C)CO)C(=O)c2cc(NC(=O)c3ccccc3)ccc2O1 | 9 | . | . | . | . | .
Cc1[nH]nc2c1C(c1cc(Br)cs1)C(C#N)=C(N)O2 (stereo not drawn) | 14 | 5 | -3 | 14 | 0 | 61*
Cc1ccc(Cc2c(C3CCCCC3)nc3c(C)cc(Br)cn23)cc1 | -29 | -19 | . | . | 2 | 57*
O=C(COC(=O)c1nsc(Cl)c1Cl)NC1CCCCC1 | -5 | 7 | -4 | -9 | 0 | -12
CC(C)NC(=O)Nc1ccc2c(c1)CC(=O)N([C@@H](C)CO)C[C@@H](C)[C@H](CN(C)C)O2 | -14 | . | . | . | . | .
ClC(Cl)(c1nnnn1-c1ccccc1)c1nnnn1-c1ccccc1 | -9 | 59* | -4 | -5 | -1 | 18
NC(c1csc(NC(=O)Nc2cccc(Cl)c2)n1)c1ccccc1Cl (stereo not drawn) | 42 | 42 | . | . | 1 | 63*
CO[C@@H](CN(C)S(=O)(=O)c1ccc(F)cc1)[C@H](C)CN(Cc1ccccc1Cl)[C@H](C)CO | 10 | . | . | . | . | .
O=C(NC1CCCCC1)N[C@@H]1CC[C@@H](CCNS(=O)(=O)c2ccccc2)O[C@@H]1CO | -11 | . | . | . | . | .
COc1cccc(/C=N/NC(=O)c2ccc(-c3ccccc3)cc2)c1O | . | 5 | -1 | 57* | 2 | -25
Cc1ccc(S(=O)(=O)NC2CCSC2=O)cc1C (stereo not drawn) | 8 | -7 | . | 69* | 0 | -6
Cc1cc(C)cc(NC(=O)CCCCCN2C(=O)[C@@H]3Cc4ccccc4CN3C2=O)c1 | 0 | -6 | 1 | 2 | 0 | 55*
Cc1cccc(N2CCN(C(=S)Nc3ccc4nc(N5CCN(C)CC5)cc(C)c4c3)CC2)c1C | 7 | 8 | 4 | 82* | 0 | -84
Cn1cc(SCC(=O)NCC2CCCO2)c2ccccc21 (stereo not drawn) | -10 | 5 | . | 85* | 0 | -2
Cc1ccc(S(=O)(=O)N[C@@H]2CC[C@@H](CC(=O)N3CCc4ccccc4C3)O[C@@H]2CO)cc1 | -12 | . | . | . | . | .
O=C(NC(=S)N1CCCCC1c1cccnc1)c1ccc(F)cc1 (stereo not drawn) | 10 | 73* | -4 | 9 | 0 | 5
Cn1c(/C=C/c2ccccc2)nc2ccccc21 | 80* | 31 | 14 | 47* | 1 | 83*
COc1ccc2c3c(n(C)c2c1)[C@H](CO)N(CC1CCOCC1)CC31CN(CC2CCOCC2)C1 | -5 | . | . | . | . | .
ON=C1c2ccccc2-c2cc(Br)ccc21 | . | 44 | . | 8 | 0 | 71*
C[C@@H]1CN([C@@H](C)CO)C(=O)c2cc(C#CCC3CCCC3)cnc2O[C@@H]1CN(C)C(=O)CN(C)C | 16 | . | . | . | . | .
Cc1nn(-c2ccccc2)c(C)c1/C=N/NC(=O)c1cc(-c2ccc(Cl)s2)[nH]n1 | . | 13 | 1 | 22 | 0 | 59*
CCC(=O)N1[C@H](CO)[C@H](c2ccccc2-c2cccc(C)c2)[C@@H]1C#N | 5 | . | . | . | . | .
